Source: PubChem BioAssay AID626 (Vanderbilt High Throughput Screening Facility, 2007)
Among all 64,000 compounds or so, about 1,900 (3%) were called active.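 How the source made its calls: active means fluorescence rise, raw or as B-score row- and column-corrected plate score, outside the 99.7% band of its plate's samples, either direction; inactive means the rest.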 Only a selection was taken, and actives are over-represented in it overall.

The compounds below were run on Muscarinic acetylcholine receptor M1 (assay: M1 muscarinic receptor agonists, primary screen, CHO-M1 cells, Fluo-4 calcium, agonist mode (AID 626)). Conditions: Fluo-4 calcium fluorescence, at 10 µM, active compounds read high.
In the case of `Cc1cccc(-n2c(C)nc3cc(C(=O)N4CCC5(CC4)OCCO5)ccc32)c1`, the B-score is reported as -0.0322 (inactive). For `O=C(c1cc2nc(-c3ccccc3)cc(-c3ccccc3)n2n1)N1CCC2(CC1)OCCO2`, the B-score was 6.7 (active). In the case of `Cn1c(C(=O)N2CCC(C(=O)N3CCC4(CC3)OCCO4)CC2)cc2sccc21`, the B-score is reported as -0.378 (inactive). For `O=C(c1cc(-c2ccncc2)nc2ccccc12)N1CCC2(CC1)OCCO2`, the B-score was 0.114 (inactive). For `Cc1ccc(P(=S)(c2ccc(C)o2)N2CCOCC2)o1`, the B-score was 0.695 (inactive).
